Bioassay records (PubChem)
Insulin prom inh = inhibitors of insulin promoter-driven GFP, primary screen, imaging, TRM-6 cells (human fetal islet line), eGFP reporter, cell count; 130,000 compounds, 0.9% hits; reporter expression induced with tamoxifen; inhibition, % at 2 µM;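 active means inhibition above the mean plus 3 SD, with well images judged a real hit on visual review, cut at about 60% in these data, passing the limit was not always enough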
Lmaj promast = Leishmania major promastigote growth inhibition, primary screen; inhibition, % at 10 µM; Leishmania major promastigotes, resazurin fluorescence viability; 200,000 compounds, 9% hits; AID 1063, 2008; in the data active means inhibition above about 50%;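 further: promastigotes grown with compound for 44 hours at 28 °C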
Ins promoter up = insulin promoter activators in MIN6 cells, imaging, high-content screening, mouse beta cells; z-score at 5 µM; 190,000 compounds, 0.3% hits; MIN6 insulin promoter-GFP reporter; active compounds read high;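 active means z-score above 3 at 5 µM with at least 500 cells counted in the well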
Autophagy HCS = autophagy modulators in MEF cells, primary screen, imaging, high-content, MEF GFP-LC3; MEF GFP-LC3 puncta imaging; test concentration mostly 10 µM; calls only at 10 µM (by protocol); 190,000 compounds, 0.98% hits; AID 463193, 2010;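 active means percentage of spot-positive cells more than 3 SD above its plate mean, without a fluorescence outlier flag or 80% toxicity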;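 further: spot-positive cell cutoff set from DMSO-treated cells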
bCat KO growth = primary screen for growth suppressors in beta-catenin knockout HCT116 cells (colon tumor, human) | HCT116 beta-catenin knockout viability, CellTiter-Glo, 60 h; active compounds read low | 140,000 compounds, 1.5% hits | viability, % at 10 µM;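 active means viability at or under a set limit, the compound median less 4 SD, cut at about 6% in these data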;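 further: 0% = Hyamine 1622 control at 20 µM and 100% = untreated cell control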
PTEN del growth = growth suppression of PTEN-null HCT116, primary screen, cell-based, CellTiter-Glo | 140,000 compounds, 1.2% hits | viability, % at 10 µM | AID 827, 2007 | HCT116 PTEN-null viability, 60 h; active compounds read low;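 active means viability at or below a set limit, 4 SD under the median of all tested compounds, cut at about 3.7% in these data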;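 further: PTEN knockout HCT116 line with beta catenin targeted HCT116 as companion control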
* hit, by the source's call; i = inactive; ? = inconclusive; / = no result shown; + = active, no number. The list is not random: actives were taken first. Their share in the collection is about 9.6%.

SMILES | Insulin prom inh | Lmaj promast | Ins promoter up | Autophagy HCS | bCat KO growth | PTEN del growth
CC(C)NC(=O)COC(=O)/C=C/c1ccc(F)cc1 | 2.0 | 40.9 | -0.48 | i | 93.5 | 106.4
CC1CCCC(NC(=O)COC(=O)CCc2ccccc2)C1C (centres undefined) | 41.2 | -8.5 | -0.18 | i | / | /
Cc1c(Cl)cnc(NC(=O)COC(=O)c2ccc3ncsc3c2)c1Cl | ? | 61.7* | 0.54 | i | 87.1 | 100.4
Cc1noc(C)c1C(=O)NCCCc1ccccc1 | 28.1 | -7.3 | 0.43 | i | 109.5 | 95.9
Cc1c(/C=C2\SC(=O)N(CC(=O)Nc3ccc4c(c3)OCO4)C2=O)c2ccccc2n1C | / | -1.7 | 0.55 | i | 30.7 | 33.8
NS(=O)(=O)c1ccc(NC(=O)/C=C/c2ccccc2[N+](=O)[O-])cc1 | 50.0 | 69.1* | -0.04 | i | / | /
O=C(Oc1c(Cl)cc(Cl)c2cccnc12)c1ccco1 | 67.9* | 97.9* | 0.24 | i | 3.5* | 12.6
COc1ccc(-c2c[n+](CC(=O)c3cccs3)c3n2CCC3)cc1 | / | / | 0.2 | / | / | /
CCOc1ccccc1C1C(C#N)=C(N)Oc2cc(C)n(C)c(=O)c21 (centres undefined) | -4.2 | -6.1 | 0.19 | i | 86.8 | 86.4
CCCNC(=O)NCCC12CC3CC(CC(C3)C1)C2 | 47.1 | 45.5 | 0.23 | i | / | /
O=C(CSc1ccccn1)c1ccc2c(c1)OCO2 | / | -5.4 | -0.03 | i | 90.3 | 102.8
CC1(C)SC(=S)N(/N=C/c2ccccc2O)C1N(O)C(=O)Nc1ccccc1 (centres undefined) | / | / | -0.02 | / | / | /
CCN1CCCC1CNCc1cccc(OC)c1OCc1ccccc1 (centres undefined) | / | 84.8* | 0.2 | i | 87.8 | 98.6
CC1CCCN(CCCOc2ccccc2-c2ccccc2)C1 (centres undefined) | / | 94.3* | -0.94 | i | / | /
Cc1ccc(Cl)cc1NC(=O)COC(=O)c1ccc(COc2ccc3c(C)cc(=O)oc3c2)cc1 | 5.4 | 54.5* | 0.48 | i | 111.3 | 92.7
CN1c2ccccc2C(C)(C)C12CC(c1cccc(S(=O)(=O)N3CCCC3)c1)=NO2 (centres undefined) | 26.7 | 72.6* | -0.23 | i | 74.1 | 79.0
C1CCN(c2nc(N3CCCCC3)nc(N3CCNCC3)n2)CC1 | -9.1 | 67.6* | 1.09 | i | 36.7 | 46.1
CCOc1ccc(-n2c(SCC(=O)Nc3nccs3)nnc2-c2ccoc2C)cc1 | / | / | -0.93 | / | / | /
COc1ccc(C(=O)/C=C/N2CCCCC2)cc1OC | 22.6 | -6.8 | 1.01 | i | 86.1 | 92.1
c1cncc(-c2nc3ccccc3o2)c1 | 50.0 | 0.2 | 0.33 | i | 82.0 | 95.0
COc1ccc(C)cc1N(CC(=O)O)S(=O)(=O)c1ccc(C)cc1 | 35.0 | -1.5 | 0.06 | i | 95.8 | 93.8
Cn1cc([N+](=O)[O-])c(C(=O)Nc2ccc3nc(-c4ccccc4)[nH]c3c2)n1 | / | 14.1 | / | i | 62.2 | 62.8
Cc1nc(C(=O)Nc2ccccc2)sc1C(=O)Nc1ccccc1 | / | / | -0.52 | / | / | /
Cc1ccc(C)c(NS(=O)(=O)c2cc(C(=O)Nc3cccc(N(C)S(C)(=O)=O)c3)ccc2C)c1 | -54.2 | 90.4* | 0.34 | i | 91.5 | 101.2
CCCCN(CC)S(=O)(=O)c1ccc(C(=O)Nc2nnc(-c3cccs3)o2)cc1 | / | 98.7* | 0.85 | i | 16.1 | 17.5
SMILES | Insulin prom inh | Lmaj promast | Ins promoter up | Autophagy HCS | bCat KO growth | PTEN del growth
O=C(CSc1ncccn1)NN=C1CCCCCC1 | 66.7* | -7.6 | 0.28 | i | 102.8 | 100.3
O=C(c1ccccc1)c1ccc(OCC(O)CN2CCN(S(=O)(=O)N3CCCCC3)CC2)cc1 (centres undefined) | 10.0 | 35.3 | -0.81 | i | 38.5 | 42.6
Cc1cc(/C=N/Nc2nc(N3CCOCC3)nc(N3CCOCC3)n2)c(C)n1-c1ccccc1 | 44.4 | 7.7 | -0.49 | i | / | /
CCCCC[n+]1ccn(C2=C([O-])c3ccccc3C(=O)/C2=N\S(=O)(=O)c2ccccc2)c1 | 22.2 | 90.5* | 1.16 | i | 3.3* | 5.0
O=C(CNc1ccccc1)N/N=C/c1cc([N+](=O)[O-])ccc1N1CCCC1 | 23.1 | -0.6 | 0.27 | i | 86.5 | 80.4
COc1ccccc1OCCNC1CCCC1 | -18.9 | -3.4 | 2.03 | i | 88.4 | 97.9
COc1ccc(/C=C/C(=O)c2nc3ccccc3n2CC(=O)c2ccc(OC)cc2)cc1 | / | 75.1* | -0.58 | i | 91.7 | 78.5
O=C(Nc1ccccc1)N1CCN(c2cccc(C(F)(F)F)c2)CC1 | / | 89.6* | -0.06 | i | 72.4 | 66.1
O=C(CNC(=O)c1ccccc1F)N/N=C/c1cc(Br)ccc1OCc1ccccc1 | -34.7 | 7.6 | -0.26 | i | 20.8 | 11.9
S=c1[nH]nc(-c2ccc3ccccc3n2)n1-c1ccccc1Cl | 25.0 | 52.2* | 1.07 | i | 84.5 | 93.5
O=C(c1ccc(Cl)cc1)C1CCCN(C(=O)/C=C/c2ccccn2)C1 (centres undefined) | / | 9.0 | 0.45 | i | / | /
COCCNC(=S)N/N=C(\C)c1ccccc1OC | -92.9 | -8.7 | -0.74 | i | 92.2 | 86.5
CC(=O)Nc1ccc(Nc2ncnc3c2cnn3-c2cccc(C)c2)cc1 | / | 75.2* | 0.89 | i | 87.9 | 91.4
Cc1cc(C)c2nc(SCC(=O)N3CC(=O)Nc4ccccc43)c(C#N)cc2c1 | -151.7 | 11.6 | / | + | 18.0 | 20.0
Cc1ccc(C(=O)c2cc(C)sc2N)cc1 | / | -1.7 | -0.25 | i | / | /
Cc1c(O)c(=O)c2ccccc2n1C | -33.3 | 1.9 | 0.19 | i | 89.5 | 87.6
CCCC[n+]1ccn(C2=C([O-])c3ccccc3C(=O)/C2=N\S(=O)(=O)c2ccccc2)c1 | -13.9 | 37.8 | -0.05 | i | 2.1* | 1.6*
CCc1cc2c(SCC(=O)c3ccc(C)cc3)ncnc2s1 | -86.7 | -4.7 | / | i | 95.6 | 97.6
CCOC(=O)c1c(-n2c(C)cc(C=O)c2C)sc2c1CCCC2 | / | 96.0* | -0.1 | i | 86.7 | 79.5
COc1ccc(CN2CCN(C)CC2)cc1OCc1ccccc1 | 0.0 | 22.7 | 0.96 | i | 91.8 | 90.6
CCOc1ccc(Oc2ccc(-c3nnc(-c4ccccc4)o3)cc2[N+](=O)[O-])cc1 | / | 4.2 | -0.68 | + | 89.7 | 91.8
